Calls of active or inactive are those of the source. Unless noted, the rule behind the calls is not given here.

For test [1], the system named is Wnt5a (protein binding on small-molecule microarray). Description: small molecules binding Wnt5a protein – biophysical, small-molecule microarray, 635/667 nm fluorescence, primary screen (AID 1142).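 Note: fluorescence read at 667 nm with signal to noise per printed feature.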 The following applies: 635 nm fluorescence, higher = more signal.
Test [2] is described as follows: ATP-based viability of Huh7 replicon cells – cell-based, CellTiter-Glo luminescence, basal, 48 h, cytotoxicity control for HCV replication inhibitor project, primary screen (AID 1143).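 Note: Huh7 hepatoma cells carrying a hepatitis C replication reporter with no stimulus; test concentration not given here.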 The following applies: higher = more signal, called active from +8 up or from −8 down. Background: A replicon is a self-replicating genome or part of one, used to study replication in cells.

Test [3] is described as follows: Pseudomonas biofilm growth suppression – PAO1 strain, BacTiter-Glo luminescence, LB-PBS, primary screen (AID 1144). The following applies: P. aeruginosa PAO1 biofilm, 12 h, higher = more signal.
Test [4] is described as follows: basal CRE-LacZ reporter activity in PC12 – cell-based, unstimulated, primary screen (AID 1145). The note with it: no forskolin, luminescence, 4.5 h, higher = more signal, called active from +8 up or from −8 down.
Test [5] in a line: forskolin-driven CRE-LacZ activity in PC12 – cell-based, CRE-LacZ reporter, forskolin-stimulated, primary screen (AID 1146).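 Note: PC12 cells with 6xCRE LacZ reporter stimulated by forskolin 10 µM; beta-galactosidase reporter signal reflecting CREB driven transcription.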 The following applies: luminescence, 4.5 h, higher = more signal, called active from +8 up or from −8 down.
In test [6] the target is Streptavidin (Streptomyces avidinii) (UniProt P22629). Description: compounds binding control protein streptavidin – biophysical, small-molecule microarray, 635/667 nm fluorescence, artefact control for SMM compound annotation, primary screen (AID 1147).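 Note: signal reflects streptavidin binding to arrayed compounds as a control protein.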 The following applies: higher = more signal.
Test [7] is described as follows: probe aInhba binding on compound microarray – biochemical, small-molecule microarray, 635/667 nm fluorescence, primary screen (AID 1148).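 Note: score merges 667nm spot fluorescence with signal-to-noise for antibody binding to printed compounds.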 The note with it: higher = more signal.
The target in test [8] is Torsin-1A (Homo sapiens) (UniProt O14656). The test can be described thus: TOR1A wild-type binding on microarray – cell lysate, small-molecule microarray, lysate, 635/667 nm, primary screen (AID 1149). The following applies: COS7 hTOR1A-WT lysate, 635 nm fluorescence, higher = more signal.
The target is the same in test [9]. Description: torsin A mutant lysate binding on microarrays – cell lysate, small-molecule microarray, COS7 lysate, 635/667 nm fluorescence, primary screen (AID 1150).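 Note: score pools 667 nm emission and signal to noise measuring lysate protein binding.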 The following applies: COS7 hTOR1A mutant lysate, 635 nm fluorescence, higher = more signal.
In test [10] the test system is Sonic hedgehog protein (Shh). Description: Sonic hedgehog microarray binding compounds – biochemical, small-molecule microarray, 635/667 nm fluorescence, primary screen (AID 1151).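 Note: Shh protein binding to compounds spotted on small-molecule microarray slides; score combines spot fluorescence intensity with signal-to-noise across triplicate slides.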 The following applies: 635 nm fluorescence, higher = more signal.
Test [11] can be described thus: optical density shifts of acrAB sulA E. coli – strain DRC41, OD650, 48 h, E. coli filamentation inducer project, primary screen (AID 1152).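 Note: E. coli MC1000 strain DRC41 lacking acrAB efflux pump and sulA.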 The note with it: higher = more signal, called active from +8 up or from −8 down.
Test [12] can be described thus: probe aLefty1 binding on compound microarray – biochemical, small-molecule microarray, 635/667 nm fluorescence, primary screen (AID 1153).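 Note: score merges spot fluorescence with signal-to-noise ratio from the scanned slide images.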 The note with it: higher = more signal.
Test [13] can be described thus: plasmodial surface anion channel blockers, osmotic lysis – cell-based, P. falciparum Indochina, OD700, 1 h, primary screen (AID 1154). The following applies: P. falciparum Indochina infected RBC osmotic lysis, higher = more signal, called active from +8 up or from −8 down.
Test [14] can be described thus: plasmodial surface anion channel blockers, osmotic lysis – cell-based, P. falciparum Indochina, OD700, 2 h, primary screen (AID 1155).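 Note: lysis reports solute entry through the parasite surface anion channel PSAC.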 The following applies: P. falciparum Indochina infected erythrocytes, higher = more signal, called active from +8 up or from −8 down.
Test [15] in a line: changes in parasitized red cell lysis, either direction – P. falciparum Indochina, OD700, 3 h, PSAC antagonist project, primary screen (AID 1156). The note with it: P. falciparum-infected erythrocytes, osmotic lysis, higher = more signal, called active from +8 up or from −8 down.
A short description of test [16]: plasmodial surface anion channel blockers, osmotic lysis – cell-based, P. falciparum Indochina, OD700, 18 h, primary screen (AID 1157). The following applies: P. falciparum Indochina infected erythrocytes, osmotic lysis OD700, 18 h; higher = more signal, called active from +8 up or from −8 down.
Test [17] is described as follows: S6 kinase pathway phospho-S6 level changes – cell-based, A549, cytoblot, luminescence, serum-stimulated, primary screen (AID 1158).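 Note: serum-stimulated A549 lung adenocarcinoma cells; signal is phosphorylated S6 detected by cytoblot immunostaining with HRP secondary.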 The note with it: 5 h, higher = more signal.
Test [18] deals with NADPH oxidase 2 (Homo sapiens) (UniProt P04839). Description: compounds shifting NOX2 Amplex Red fluorescence – cell-based, HEK293-NOX2, PMA-stimulated, NOX inhibitor project, primary screen (AID 1159). Note: test concentration not given here. The note with it: 45 min, higher = more signal, called active from +8 up or from −8 down.
The target in test [19] is NADPH oxidase 4 (Homo sapiens) (UniProt Q9NPH5). The test can be described thus: compounds shifting NOX4 Amplex Red fluorescence – cell-based, HEK293-NOX4, tetracycline-induced, NOX inhibitor project, primary screen (AID 1160). The note with it: HEK293-NOX4, Amplex Red H2O2 fluorescence, 45 min; higher = more signal, called active from +8 up or from −8 down.
For test [20], the target named is NADPH oxidase 5 (Homo sapiens) (UniProt Q96PH1). Description: compounds shifting NOX5 Amplex Red fluorescence – cell-based, HEK293-NOX5, NOX inhibitor project, primary screen (AID 1161). The following applies: HEK293-NOX5, ionomycin, 45 min, higher = more signal.
NADPH oxidase 5 (Homo sapiens), sequence (Q96PH1 whole entry, looked up): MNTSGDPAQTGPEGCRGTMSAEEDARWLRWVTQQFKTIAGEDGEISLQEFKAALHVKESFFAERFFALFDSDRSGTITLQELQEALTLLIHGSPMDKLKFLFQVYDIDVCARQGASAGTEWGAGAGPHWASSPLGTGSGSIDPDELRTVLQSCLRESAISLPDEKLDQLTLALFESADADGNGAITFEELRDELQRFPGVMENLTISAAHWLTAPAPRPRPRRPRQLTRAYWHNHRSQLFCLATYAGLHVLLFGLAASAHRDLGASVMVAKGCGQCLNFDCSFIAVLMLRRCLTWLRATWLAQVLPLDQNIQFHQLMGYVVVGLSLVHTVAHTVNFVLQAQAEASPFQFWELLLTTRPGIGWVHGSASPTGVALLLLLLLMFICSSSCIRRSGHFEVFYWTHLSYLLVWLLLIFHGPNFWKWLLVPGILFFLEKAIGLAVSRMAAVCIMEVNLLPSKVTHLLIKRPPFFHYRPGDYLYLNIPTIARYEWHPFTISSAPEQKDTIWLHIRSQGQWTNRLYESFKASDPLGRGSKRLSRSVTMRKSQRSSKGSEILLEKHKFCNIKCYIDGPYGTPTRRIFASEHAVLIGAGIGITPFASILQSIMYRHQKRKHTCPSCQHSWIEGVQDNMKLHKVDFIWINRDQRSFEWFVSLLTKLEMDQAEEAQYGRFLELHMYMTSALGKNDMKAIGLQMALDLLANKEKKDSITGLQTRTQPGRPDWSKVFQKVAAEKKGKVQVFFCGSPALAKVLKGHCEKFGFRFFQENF

Streptavidin (Streptomyces avidinii), sequence (P22629 whole entry, looked up): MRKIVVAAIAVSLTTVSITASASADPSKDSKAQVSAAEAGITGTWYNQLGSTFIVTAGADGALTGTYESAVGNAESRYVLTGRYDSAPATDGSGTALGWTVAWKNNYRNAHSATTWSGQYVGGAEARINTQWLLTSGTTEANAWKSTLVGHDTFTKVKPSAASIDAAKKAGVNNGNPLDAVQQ
NADPH oxidase 2 (Homo sapiens), sequence (P04839 whole entry, looked up): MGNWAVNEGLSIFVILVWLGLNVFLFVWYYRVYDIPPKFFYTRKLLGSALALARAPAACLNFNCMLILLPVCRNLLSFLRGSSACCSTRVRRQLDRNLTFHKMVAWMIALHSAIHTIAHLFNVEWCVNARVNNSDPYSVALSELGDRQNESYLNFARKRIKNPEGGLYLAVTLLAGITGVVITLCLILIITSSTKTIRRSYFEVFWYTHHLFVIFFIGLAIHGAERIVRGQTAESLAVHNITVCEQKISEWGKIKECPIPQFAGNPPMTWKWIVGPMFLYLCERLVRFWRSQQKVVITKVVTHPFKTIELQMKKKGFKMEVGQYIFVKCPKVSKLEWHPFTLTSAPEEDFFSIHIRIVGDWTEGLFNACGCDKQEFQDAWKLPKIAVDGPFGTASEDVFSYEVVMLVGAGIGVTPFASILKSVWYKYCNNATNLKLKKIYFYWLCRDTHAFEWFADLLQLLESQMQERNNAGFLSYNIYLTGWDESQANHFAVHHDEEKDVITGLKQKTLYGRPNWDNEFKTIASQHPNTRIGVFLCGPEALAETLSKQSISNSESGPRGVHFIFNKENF
NADPH oxidase 4 (Homo sapiens), sequence (Q9NPH5 whole entry, looked up): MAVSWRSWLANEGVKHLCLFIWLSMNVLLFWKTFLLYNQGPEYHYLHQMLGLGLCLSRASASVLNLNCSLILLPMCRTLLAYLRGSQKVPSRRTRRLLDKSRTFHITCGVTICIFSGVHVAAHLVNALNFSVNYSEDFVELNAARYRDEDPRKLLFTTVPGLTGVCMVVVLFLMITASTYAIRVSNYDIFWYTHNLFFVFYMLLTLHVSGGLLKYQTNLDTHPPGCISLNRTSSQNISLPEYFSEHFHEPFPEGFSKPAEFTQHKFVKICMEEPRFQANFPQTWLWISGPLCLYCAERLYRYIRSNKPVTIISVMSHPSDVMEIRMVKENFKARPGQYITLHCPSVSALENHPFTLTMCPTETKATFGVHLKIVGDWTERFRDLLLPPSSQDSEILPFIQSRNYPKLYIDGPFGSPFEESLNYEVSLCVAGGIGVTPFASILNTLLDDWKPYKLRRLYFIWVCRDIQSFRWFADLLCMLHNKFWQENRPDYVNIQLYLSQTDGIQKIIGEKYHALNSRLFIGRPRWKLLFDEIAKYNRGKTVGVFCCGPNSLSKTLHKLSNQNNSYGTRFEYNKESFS
Torsin-1A (Homo sapiens), sequence (O14656 whole entry, looked up): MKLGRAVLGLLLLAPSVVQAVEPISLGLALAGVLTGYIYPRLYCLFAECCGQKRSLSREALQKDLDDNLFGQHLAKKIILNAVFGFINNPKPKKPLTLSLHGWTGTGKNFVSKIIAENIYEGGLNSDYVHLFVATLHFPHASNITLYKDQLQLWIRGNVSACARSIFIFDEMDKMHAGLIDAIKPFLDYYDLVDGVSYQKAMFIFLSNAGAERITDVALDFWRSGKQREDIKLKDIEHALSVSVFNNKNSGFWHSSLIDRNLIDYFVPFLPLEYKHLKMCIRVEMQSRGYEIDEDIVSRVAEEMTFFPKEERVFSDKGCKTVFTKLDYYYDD

On to `[N-]=[N+]=NCc1ccccc1[C@@H]1OC(c2ccc(OCCCO)cc2)=N[C@]1(Cc1ccccc1)C(=O)NCC(O)CO` (stereo not given in full), for which the composite z-score was 0.334 in test [1]; 0.255 in test [6]; 0.84 in test [7]; 0.281 in the test with Torsin-1A (Homo sapiens) [8]; 0.294 in the test with Torsin-1A (Homo sapiens) [9]; -0.492 in test [10]. In [12], this compound displayed a composite z-score of 0.484. In addition, the z-score was -1.58 (inactive) in [2]; 0.0756 (inactive) in [3]; 1.27 (inactive) in test [4]; -0.757 (inactive) in [5]; -0.0722 (inactive) in test [11]; 13.5 (active) in test [13]. In addition, the z-score in [14] was 1.15 (inactive); in test [15], 0.942 (inactive); in test [16] it was 0.123 (inactive); in [17], -0.319; in test [18] it was -0.847 (inactive); in [19] it was 1.7 (inactive). Besides, the z-score in test [20] is -0.0855.
With `C=CCOC(=O)[C@H]1[C@@H]2C(=O)O[C@@H](c3ccccc3)[C@@H](c3ccccc3)N2[C@@H](c2ccc(OCCOC(=O)[C@H]3C[C@H]4C(=O)N[C@@H](CCCCN(C)C)C(=O)N4[C@H]3c3ccc(O)cc3)cc2)[C@]12C(=O)Nc1ccc(I)cc12`, the composite z-score in test [1] amounted to 0.0259; in test [6], 1.23; in [7], 0.135; in the test with Torsin-1A (Homo sapiens) [8] it was 1.94; with Torsin-1A (Homo sapiens) [9] it was 1.33; in test [10], 1.96. Moreover, the composite z-score in [12] was 0.461. Further, the z-score in [2] was -0.264 (inactive); in [3], 0.549 (inactive); in [4], -0.268 (inactive); in test [5] it was 0.259 (inactive); in test [11] it was -0.635 (inactive); in [13] it was 5.21 (inactive). The z-score was 1.13 (inactive) in test [14]; -0.286 (inactive) in test [15]; 0.522 (inactive) in test [16]; -0.236 in test [17]; 2.18 (inactive) in test [18]; 1.06 (inactive) in test [19]. Also, in [20], the z-score worked out at 1.72.
`CC(C)NC(=O)[C@@H]1c2ccccc2C(=O)N(C2Cc3ccccc3C2)[C@H]1c1ccc(CO)cc1`: the composite z-score in [1] was -0.0402; in test [6], 0.251; in [7], -0.128; with Torsin-1A (Homo sapiens) [8], -0.232; with Torsin-1A (Homo sapiens) [9] it was 0.474; in [10] it was 0.231. For the same compound, the composite z-score in test [12] turned out to be 0.11. Moreover, the z-score in [2] is -1.09 (inactive); in test [3] it was -0.737 (inactive); in test [4], 0.441 (inactive); in test [5] it was -1.35 (inactive); in [11], 0.814 (inactive); in test [13] it was 3.41 (inactive). For the same compound, the z-score in test [14] was 0.119 (inactive); in test [15], 0.121 (inactive); in test [16], 0.182 (inactive); in test [17], 0.0063; in [18], -0.402 (inactive); in test [19], 0.0797 (inactive). For the same compound, in test [20], the z-score was -0.994.
`CN(C)C(=O)[C@@]1(CCS(=O)(=O)c2ccccc2)COC(c2ccc(OCCCO)cc2)=N1`: the composite z-score in test [1] was 0.623; in [6] it was 0.0248; in test [7] it was 0.0589; with Torsin-1A (Homo sapiens) [8], 1.24; with Torsin-1A (Homo sapiens) [9] it was 2.51; in test [10], -0.977. In addition, the composite z-score in test [12] is 0.0244. In addition, the z-score in test [2] was -3.66 (inactive); in test [3], -0.26 (inactive); in test [4], -0.562 (inactive); in [5], -0.793 (inactive); in test [11], 0.276 (inactive); in [13] it was 25.6 (active). Also, the z-score was 8.3 (active) in [14]; 1.69 (inactive) in test [15]; 1.26 (inactive) in test [16]; 0.313 in test [17]; -2.71 (inactive) in [18]; 0.265 (inactive) in test [19]. For the same compound, the z-score in [20] was -0.621.
With `CCCC=C(CCC)[C@@H](NC(=O)c1cccs1)c1ccc(C(F)(F)F)cc1`, the composite z-score in test [1] came out at 0.374; in test [6], 0.882; in test [7] it was 0.473; with Torsin-1A (Homo sapiens) [8], 0.598; in the test with Torsin-1A (Homo sapiens) [9], 0.704; in [10], 1.18. In addition, the composite z-score in test [12] was determined as 0.504. Further, the z-score in test [2] was -3.78 (inactive); in test [3] it was -0.407 (inactive); in [4] it was -0.761 (inactive); in test [5] it was 0.796 (inactive); in test [11], -0.938 (inactive); in test [13], 3.15 (inactive). In addition, the z-score in test [14] was -0.119 (inactive); in test [15] it was 1.36 (inactive); in [16] it was -1.39 (inactive); in test [17], 1.42; in [18], -4.56 (inactive); in [19] it was -3.52 (inactive). Also, the z-score in [20] was -2.77.

The values are drawn from PubChem BioAssay.
